From PubChem BioAssay (NCATS)
Inconclusive results are not listed. Activity calls are given as the source filed them. Calls follow the shape of the dose curve; as a rule, active = well fitted cell-killing curve with a large enough effect; inconclusive = small, poorly fitted or top-dose-only effect, or effect the other way; inactive = no such curve, though single readings can be large or run the other way.
Potency is read from the fitted curve at half-maximal effect.

Test: Quantitative High-Throughput drug screen in 47 multiple myeloma cell lines against the NCATS MIPE library collection: KHM11_PLB cell viability assay (AID 1918962); also: nearly all actives have a fitted effect of over 35% in size
Conditions: KHM11 myeloma cell viability, CellTiter-Glo ATP luminescence, 48 h; series mostly up to 45.8 µM
Description: PI: Beverly A. Mock Ph.D.
Laboratory of Cancer Biology and Genetics,
Center for Cancer Research, National Cancer Institute,
National Institute of Health, Bethesda, Maryland
Drug resistance and disease progression are common in multiple myeloma (MM) patients, underscoring the need for new therapeutic combinations. […] We hypothesized that effective combinations would reduce MYC expression and enhance p16 activity. […] These preclinical data identify potentially useful drug combinations for evaluation in drug-resistant MM and reveal potential mechanisms of combined drug sensitivity.
Described herein is the primary MIPE qHTS used to cherrypick compounds. Validated compounds were then further tested for potential synergistic activiy.
[1] Peat TJ, Gaikwad SM, Dubois W, Gyabaah-Kessie N, Zhang S, Gorjifard S, Phyo Z, Andres M, Hughitt VK, Simpson RM, Miller MA, Girvin AT, Taylor A, Williams D, D'Antonio N, Zhang Y, Rajagopalan A, Flietner E, Wilson K, Zhang X, Shinn P, Klumpp-Thomas C, McKnight C, Itkin Z, Chen L, Kazandijian D, Zhang J, Michalowski AM, Simmons JK, Keats J, Thomas CJ, Mock BA. Drug combinations identified by high-throughput screening promote cell cycle transition and upregulate Smad pathways in myeloma. Cancer Lett. 2023 Aug 1;568:216284. doi: 10.1016/j.canlet.2023.216284. Epub 2023 Jun 24. PMID: 37356470; PMCID: PMC10408729.
SEQUENCE No. (e.g., 1, 2, 3, etc.); […] (e.g., Cells, Incubation, Reagent, etc.); VALUE and DESCRIPTION.
1; Cells; 5 uL; white, solid bottom 1536-well Greiner assay plate.
2; Compounds; 23 nL; Kalypsis pin tool (Wako USA) equipped with a 1536-well pin head to transfer to the assay plates.
3; Incubation; 48 hours; 37C incubation.
4; Reagent;5uL; CellTiter Glo (Promega).
5; Detector; 425V; Luminescence; Viewlux PerkinElmer.
NOTES (numbers refer to Sequence numbers above)
1. The cell-based screening methods employed in this study were like those previously published. Briefly, the corresponding myeloma cell lines were screened in 1,536-well plates with 500 cells, 5-uL per well for inhibition of cell viability (assessed by measuring ATP levels with CellTiterGlo).
2. NCATS MIPE 4.0 library of approved and investigational drugs were added using the Kalypsis pin tool. Wells treated with DMSO only for 100% viability and media only wells for 0% viability were used as controls.
3. The assay plates were covered and incubated for 48 hours in a 37C, 5% CO2 incubator with controlled humidity.
4. After 48 hours, CellTilter-GloTM luminescent substrate mix (Promega) reagent was added to the assay plate and plates we incubated for 5 min at room temperature.
5. Signal was measured as median relative luminescence units on a ViewLux (PerkinElmer) multiplate reader.
[1] Heske CM, Davis MI, Baumgart JT, Wilson K, Gormally MV, Chen L, Zhang X, Ceribelli M, Duveau DY, Guha R, Ferrer M, Arnaldez FI, Ji J, Tran HL, Zhang Y, Mendoza A, Helman LJ, Thomas CJ. Matrix Screen Identifies Synergistic Combination of PARP Inhibitors and Nicotinamide Phosphoribosyltransferase (NAMPT) Inhibitors in Ewing Sarcoma. Clin Cancer Res. 2017 Dec 1;23(23):7301-7311. doi: 10.1158/1078-0432.CCR-17-1121. Epub 2017 Sep 12. PMID: 28899971; PMCID: PMC6636827.
For CC(C)C[C@H](NC(=O)[C@@H](NC(=O)c1cccc(-c2ccccc2)n1)[C@@H](C)O)B(O)O, the Potency was 0.0187 µM (active).
With NC(=O)c1cccc(-c2cccc(OC(=O)NC3CCCCC3)c2)c1 the Potency was “inactive”.
With COc1cc(C)c(Sc2cnc(NC(=O)c3ccc(CNC(C)C(C)(C)C)cc3)s2)cc1C(=O)N1CCN(C(C)=O)CC1 (stereo not given) the Potency was 14.8 µM (active).
With O=C(NCc1ccccc1)[C@H](Cc1ccccc1)NC(=O)[C@@H]1O[C@@H]1C(=O)NCCc1ccc(O)cc1 the Potency was “inactive”.
For OCCNC1CCCc2c1[nH]c1ccc(-c3ccccc3)cc21 (stereo not given), the Potency was 9.35 µM (active).
For C[C@H](NC(=O)C(C#N)=Cc1cccc(Br)n1)c1ccccc1, the Potency was 2.09 µM (active).
For CCNC(=O)c1cc2c(-c3cc(OCCN4CCCC4)c(Cl)cc3Cl)nc(N)nc2s1, the Potency was 0.59 µM (active).
For C#C[C@]1(O)CC[C@@H]2[C@@H]3CCC4=CC(=O)CC[C@@H]4[C@H]3CC[C@@]21CC, the Potency was “inactive”.
With COC[C@H](NC(=O)c1cnc(C)s1)C(=O)N[C@@H](COC)C(=O)N[C@@H](Cc1ccccc1)C(=O)[C@@]1(C)CO1 the Potency was 0.0662 µM (active).
With O=C1CSC(=O)N1C(CCc1ccncc1)COc1ccc(-c2cccc([N+](=O)[O-])c2)cc1 (stereo not given) the Potency was 10.5 µM (active).
In the case of C[C@H]1C[C@H]2[C@@H]3CCC4=CC(=O)C=C[C@]4(C)[C@@H]3C(=O)C[C@]2(C)[C@@]1(O)C(=O)CO, the Potency is reported as “inactive”.
In the case of C=Cc1c(C)c2cc3nc(cc4[nH]c(cc5nc(cc1[nH]2)C(C)=C5CCC(=O)O)c(CCC(=O)OC)c4C)[C@@]1(C)C3=CC=C(C(=O)OC)[C@H]1C(=O)OC, the Potency is reported as 0.526 µM (active).
With CC(Cc1ccc(O)c(O)c1)(NN)C(=O)O (stereo not given) the Potency was “inactive”.
With CC(C(C)N1CC(=O)NC(=O)C1)N1CC(=O)NC(=O)C1 (stereo not given) the Potency was “inactive”.
In the case of COc1ccc(Nc2nccc(NCCO)n2)cc1, the Potency is reported as “inactive”.
For COc1cccc2c1C(=O)c1c(O)c3c(c(O)c1C2=O)C[C@@](O)(C(=O)CO)C[C@H]3O[C@H]1C[C@H](N)[C@H](O)[C@H](C)O1, the Potency was 0.332 µM (active).
For Nc1ccc(C(=O)Nc2cccc(-c3nc(N4CCOCC4)c4oc5ncccc5c4n3)c2)cn1, the Potency was 7.43 µM (active).
In the case of C[C@H]1O[C@H](O[C@H]2[C@H](O)[C@@H](O)[C@@H](O[C@H]3[C@H](O)[C@@H](O)C(O)O[C@H]3CO)O[C@H]2CO)[C@H](O)[C@@H](O)[C@H]1N[C@H]1C=C(CO)[C@@H](O)[C@H](O)[C@@H]1O (stereo not given in full), the Potency is reported as “inactive”.
With Cc1cnc(NC(=O)Nc2cc(Br)c(C)cc2OC[C@@H]2CNCCO2)cn1 the Potency was 20.9 µM (active).
With C=CC[C@@H]1C=C(C)C[C@H](C)C[C@H](OC)[C@H]2O[C@@](O)(C(=O)C(=O)N3CCCC[C@H]3C(=O)O[C@H](C(C)=C[C@@H]3CC[C@H](O)[C@H](OC)C3)[C@@H](C)[C@@H](O)CC1=O)[C@@H](C)C[C@@H]2OC the Potency was 2.64 µM (active).
For COc1cc(C(C)C)c(Oc2cnc(NC(CO)CO)nc2N)cc1I, the Potency was “inactive”.
In the case of Oc1ccc(-c2ccc(-c3cc(Nc4cccc(CNC5CC5)c4)n[nH]3)cc2)c(O)c1, the Potency is reported as 0.743 µM (active).
For O=C1NC(O)CCN1[C@@H]1O[C@H](CO)[C@H](O)[C@H]1O (stereo not given in full), the Potency was “inactive”.
For COc1cccc2c1C(=O)c1c(O)c3c(c(O)c1C2=O)C[C@@](O)(C(=O)CO)C[C@@H]3O[C@H]1C[C@H](N)[C@H](OC2CCCCO2)[C@H](C)O1 (stereo not given in full), the Potency was 2.09 µM (active).
For CN(C)c1ccc(C(=O)NCCCCCCC(=O)NO)cc1, the Potency was 1.66 µM (active).
In the case of CC(=O)OCC(=O)[C@@]1(O)CC[C@H]2[C@@H]3CCC4=CC(=O)CC[C@]4(C)[C@@H]3C(=O)C[C@@]21C, the Potency is reported as “inactive”.
In the case of CN(C)CC[C@H](c1ccc(Cl)cc1)c1ccccn1, the Potency is reported as “inactive”.
With NC(=O)Nc1sc(-c2ccc(F)cc2)cc1C(N)=O the Potency was 0.833 µM (active).
With C=CC(=O)N1CCc2ccc(-n3c(=O)ccc4cnc5ccc(-c6cnn(C)c6)cc5c43)cc21 the Potency was 0.526 µM (active).
With Nc1nc2c(c(=O)[nH]1)N(C=O)[C@H](CNc1ccc(C(=O)N[C@@H](CCC(=O)O)C(=O)O)cc1)CN2 the Potency was “inactive”.
In the case of C[C@@]12C[C@@]3(O)O[C@@H](O1)[C@]1(COC(=O)c4ccccc4)[C@@H]3C[C@@]12O[C@@H]1O[C@H](CO)[C@@H](O)[C@H](O)[C@@H]1O, the Potency is reported as “inactive”.
In the case of Oc1cc2c(cc1O)C1c3ccc(O)c(O)c3OCC1(O)C2 (stereo not given), the Potency is reported as “inactive”.
With CCCCC(=O)O[C@]1(C(=O)CO)[C@@H](C)C[C@H]2[C@@H]3CCC4=CC(=O)C=C[C@]4(C)[C@@]3(F)[C@@H](O)C[C@@]21C the Potency was “inactive”.
With CCc1c(O)cc(O)c(C(=O)c2ccc(OCCN3CCOCC3)c(OC)c2)c1CC(=O)N(CCOC)CCOC the Potency was 0.469 µM (active).
In the case of CCOC(=O)N1CCN([N+]([O-])=NOc2ccc([N+](=O)[O-])cc2[N+](=O)[O-])CC1, the Potency is reported as 1.48 µM (active).
In the case of C[C@H](CCC(=O)O)[C@H]1CCC2C3C[C@H](O)[C@@H]4C[C@H](O)CC[C@]4(C)C3CC[C@@]21C (stereo not given in full), the Potency is reported as “inactive”.
With COc1cccc2c1C(=O)c1c(O)c3c(c(O)c1C2=O)C[C@@](O)(C(=O)CO)C[C@@H]3O[C@H]1C[C@H](N)[C@@H](O)[C@H](C)O1 the Potency was 0.743 µM (active).
In the case of Cc1cc(Nc2ncc3c(n2)N(C)C(=O)N(c2cc(NC(=O)c4cccc(C(F)(F)F)c4)ccc2C)C3)n(C)n1, the Potency is reported as 0.372 µM (active).
With CCCNC(=O)[C@H]1O[C@H]1C(=O)N[C@H](C(=O)N1CCC[C@@H]1C(=O)OC)C(C)CC (stereo not given in full) the Potency was 33.2 µM (active).
In the case of C[C@@H](Oc1ccc2[nH]nc(C=Cc3cnn(CCO)c3)c2c1)c1c(Cl)cncc1Cl, the Potency is reported as 1.87 µM (active).
